# Results taken from PubChem BioAssay (Tox21).
# Where “and” joins values, the source holds several entries; their conditions need not be identical. Equal values may be shown once. Records with an inconclusive call do not appear. A call without a number means that no potency is given here. Calls of active or inactive are those of the source. The call rests on the fitted dose curve; in most records, active means well fitted cell-killing curve with a large enough effect in the repeat runs; inconclusive means weak or mixed curves; inactive means flat fitted curve, though single readings scatter.
# Test: qHTS assay to identify small molecule antagonists of the TGF-beta/Smad signaling pathway - cell viability counter screen (AID 1346824); further: nearly all actives have a fitted effect of over 50% in size
# Settings: SBE-bla HEK293T viability, CellTiter-Glo luminescence; series mostly up to 76.8 µM
# Text: U.S. Tox21 Program National Center for Advancing Translational Sciences [NCATS] NIH Chemical Genomics Center [NCGC] U.S. Environmental Protection Agency [EPA] National Institutes of Environmental Health Sciences [NIEHS] National Toxicology Program [NTP] U.S. Food and Drug Administration [FDA] Tox21 Assay Overview: Transforming growth factor beta (TGF-beta) superfamily consists of a large number of structurally related dimeric proteins that act as hormones or local mediators in regulating a wide range of biological functions. This superfamily includes TGF-betas themselves, the bone morphogenetic proteins (BMPs) and the activins. These ligands induce oligomerization of serine/threonine receptor kinases and phosphorylate the cytoplasmic signaling molecules of Smad protein family. CellSensor SBE-bla HEK 293T cell line (Life Technologies, Carlsbad, CA), responsive to TGF-beta was used to screen Tox21 10K compound library for identification of agonists/antagonists of the Smad signaling pathway. This cell line contains a beta-lactamase reporter gene under control of the Smad binding element (SBE) stably integrated into HEK 293T cells. Also cytotoxicity of the compounds was tested in parallel by measuring the cell viability using CellTiter-Glo assay system in the same wells.
# Tox21 Assay Protocol Summary: SBE-bla HEK 293T cells were dispensed at 4,000/well in 5 uL of assay medium into black wall/clear-bottom 1536-well plates using a Multidrop Combi (ThermoFisher Scientific, Waltham, MA) dispenser. After the assay plates were incubated at 37 C and 5% CO2 for an overnight, 23 nL of compounds dissolved in DMSO, positive controls or DMSO only was transferred to the assay plate by a Pintool station (Kalypsys, San Diego, CA). Compound transfer was followed by the addition of 1 uL of 0.25 ng/mL TGF-beta1 or assay buffer using two separate tips of Flying Reagent Dispenser (FRD, Aurora Discovery, San Diego, CA). The assay plates were incubated at 37 C and 5% CO2 for 5 hr. One uL of LiveBLAzer B/G FRET substrate (Life Technologies) was added using a Flying Reagent Dispenser (FRD, Aurora Discovery, San Diego, CA) and the plates were incubated at room temperature for 2 hr. Fluorescence intensity (405 nm excitation, 460 nm and 530 nm emissions) was measured using an Envision plate reader (PerkinElmer, Shelton, CT). For cytotoxicity read, 4 uL of CellTiter-Glo reagent (Promega Corporation, Madison, WI) was added to each well of the assay plates using FRD. After 30 min incubation at room temperature, the luminescence intensity was measured using ViewLux plate reader (PerkinElmer).
# Potency means the concentration at half of the fitted maximal effect.
row,Structure (SMILES),Potency
1,C=CCc1ccc(OC(=O)Cc2ccccc2)c(OC)c1,inactive
2,COc1cc(CC(C)N)c(OC)cc1Br (stereo not given),inactive
3,CCOC(=O)NC(O)C(Cl)(Cl)Cl (stereo not given),inactive
4,CN[C@@H](C)[C@H](O)c1ccccc1,inactive
5,CN(C1CCCCC1)C1CCCCC1,inactive
6,CCCC1CCCCN1 (stereo not given),inactive
7,CC(C)(C#N)C(C)(C)C#N,inactive
8,CCCN(CCC)c1c([N+](=O)[O-])cc(C(C)C)cc1[N+](=O)[O-],inactive
9,CCCC[P+](CC)(CCCC)CCCC (tested in a mixture with another compound),inactive
10,Nc1ccccc1C(=O)OCC(O)CO (stereo not given),inactive
11,CCC(=O)O[C@@H]1C=C2CCC3C(CCC4(C)C3CC[C@@H]4OC(=O)CC)C2CC1 (stereo not given in full),inactive
12,c1ccc2sc(SNC3CCCCC3)nc2c1,inactive
13,CCCCCCCCn1sccc1=O,49.1 µM (active) and 51.3 µM (active)
14,CCCCCCCCCCCCCCCl,inactive
15,CC(C)[C@@H](C(=O)O[C@@H](C#N)c1cccc(Oc2ccccc2)c1)c1ccc(Cl)cc1,inactive
16,CC(=O)OC(c1ccccc1)C(Cl)(Cl)Cl (stereo not given),inactive
17,CCCC[N+]1(C)[C@@H]2CC(OC(=O)[C@H](CO)c3ccccc3)C[C@H]1[C@@H]1O[C@@H]12 (stereo not given in full),inactive
18,Nc1ccccc1C(=O)OCCc1ccccc1,inactive
19,O=C=NC1CCCCC1,inactive
20,C[N+]1(CCC(C(N)=O)(c2ccccc2)c2ccccc2)CCCCC1,inactive

row,Structure (SMILES),Potency
1,Nc1cc(Cl)cc(C(=O)O)c1Cl,inactive
2,COP(=O)(OC)OC(Br)C(Cl)(Cl)Br (stereo not given),inactive
3,O=C(N[C@H]1CN2CCC1CC2)c1ccc2c(c1)OCCO2,inactive
4,CCOP(=S)(OCC)Oc1ccc(S(C)=O)cc1 (stereo not given),inactive
5,O=C([O-])c1ccccn1.O=C([O-])c1ccccn1.O=C([O-])c1ccccn1.[Cr+3],inactive
6,CCCCNC(=O)OCC#CI,inactive
7,CC(O)CN1CCN(CC(=O)[O-])CCN(CC(=O)[O-])CCN(CC(=O)[O-])CC1.[Gd+3] (stereo not given),inactive
8,CC(C)(C)N(NC(=O)c1ccc(Cl)cc1)C(=O)c1ccccc1,inactive
9,Cc1nc(N(C)C)nc(OC(=O)N(C)C)c1C,inactive
10,C=C(Cl)Cl,inactive
11,C=CCOC(=O)C(C)(C)OC(=O)c1cc(-n2c(=O)cc(C(F)(F)F)n(C)c2=O)ccc1Cl,inactive
12,CCCSP(=S)(OCC)Oc1ccc(SC)cc1 (stereo not given),inactive
13,CCSCc1ccccc1OC(=O)NC,inactive
14,O=C(O)C(F)(F)C(F)(F)C(F)(F)C(F)(F)C(F)(F)C(F)(F)C(F)(F)C(F)(F)F,inactive
15,CC(C)CCON=O,inactive
16,CCCCC#N,inactive
17,Clc1ccc2ccccc2c1,inactive
18,CCc1cnc(C2=NC(C)(C(C)C)C(=O)N2)c(C(=O)O)c1 (stereo not given),inactive
19,CCC1(C2=NCCN2)Cc2ccccc2O1 (stereo not given),inactive
20,CC(CC(C(N)=O)(c1ccccc1)c1ccccc1)N(C)C (stereo not given),inactive
